Out of some 38,000 compounds screened, about 1,200 (3.2%) showed an effect of 50% or more. The median lay at about -58%. Many of the other results were omitted from the sample, so strong results are more common in it than they were.
System: Plasmodium falciparum
Assay: Calibr Malaria Delayed Death Assay SOP
Format: functional, organism-based
Set-up: scale not given: in the data most compounds retested in dose-response had high values
Conditions: concentration 4.99e-06 (unit not given; other assays of the set use mol/L)

Row | SMILES | Percent Effect [%]
1 | OC1CCN(c2ccnc(NCCc3ccccc3Cl)n2)CC1 | -52.91
2 | CN(Cc1ccco1)[C@@H]1CN(Cc2cnn(C)c2)[C@@H]2CCCO[C@H]12.O=C(O)C(F)(F)F.O=C(O)C(F)(F)F | 23.66
3 | CN(C)[C@H]1CCCCN(Cc2cnc(NCc3ccccc3)nc2)C1 | -25.46
4 | CN(Cc1ccccc1O)CC1CCCN(CCc2ccc(Cl)cc2)C1 (centres undefined) | -82.77
5 | Cc1ccc(CN2CC[C@@H]3[C@@H](CO[C@H]3CN3CCN(C)CC3)C2)cc1.O=C(O)C(F)(F)F.O=C(O)C(F)(F)F.O=C(O)C(F)(F)F | -1.718
6 | C[C@@H]1CN(C2(C(=O)N3CCSCC3)Cc3ccccc3C2)C[C@H](C)O1 | -246.9
7 | CN1CCN(c2ccccc2NC(=O)NCCc2ccc(O)cc2)CC1 | -22.54
8 | CNc1cncc(C2CCCN2Cc2cccc(C)n2)n1 (centres undefined) | -46.34
9 | CN(CCCOc1ccccc1)S(=O)(=O)c1cnn(C)c1 | -2.544
10 | CC(C)[C@@H]1CN(S(=O)(=O)c2cccc(C(=O)O)c2)C[C@H]1N(C)C | -75.82
11 | CN(Cc1ccccn1)C1CCC[C@@H]2CN(CC3CC3)C[C@H]12.O=C(O)C(F)(F)F.O=C(O)C(F)(F)F (some centres undefined) | 68.03
12 | CN1CCC2(CC1)CN(Cc1ccc(C3CCCCO3)o1)CCCN2C (centres undefined) | 80.31
13 | O=c1[nH]c(NC2CCCC2)nc2nccc(-c3ccsc3)c12 | 67.56
14 | Cc1cccc(NC(=O)N2CC(C(=O)NC(C)C)C3(CCOCC3)C2)c1 (centres undefined) | -4.046
15 | CCc1cc2c(N3CCCC(c4ccn[nH]4)C3)ncnc2s1 (centres undefined) | 10.63
16 | CC(C)C(=O)N1CCC2(CCN2CC2CC2)C1.O=C(O)C(F)(F)F (centres undefined) | -79.93
17 | COc1ccc(CNc2c(N3CCN(C)CC3)c(=O)c2=O)cc1 | -162.8
18 | Cc1n[nH]cc1CNC1CCN(c2cccc(C(F)(F)F)c2)CC1 | 62.67
19 | Cc1noc(C)c1C(=O)N1CCSc2ccc(Cl)cc21 | -64.97
20 | Cc1cc(CNC(=O)NCC(O)c2cccc(C(F)(F)F)c2)no1 (centres undefined) | -35.43
21 | CC(=O)NC(CC(=O)Nc1nc(C)c(C)s1)c1ccccc1 (centres undefined) | -83.12
22 | Cn1cnc(S(=O)(=O)NCCCN2CCCCCC2)c1Cl | -99.75
23 | O=C(O)C(F)(F)F.c1cncc(N2CCC3(CCCN(c4ccncc4)C3)CC2)c1 | 46.04
24 | CCN(C)S(=O)(=O)NCC1CCCN(Cc2ccccc2F)C1 (centres undefined) | 74.13
25 | Cc1ccnc(N2CCC(NCCOc3ccccc3)CC2)n1 | 9.901
26 | CN1CCN(C2COC3(CCN(Cc4ccsc4)CC3)C2)CC1.O=C(O)C(F)(F)F.O=C(O)C(F)(F)F (centres undefined) | -16.23

Row | SMILES | Percent Effect [%]
27 | Cc1nc(C2CCNCC2)cc(N2CCOc3ccccc3C2)n1 | 46.26
28 | Cc1nc(CCNc2nc(N(C)C)nc3c2CCCC3)cc(=O)[nH]1 | -16.34
29 | O=C(Cc1cccc(F)c1)NC1CCCc2cn[nH]c21 (centres undefined) | -5.228
30 | c1ccc(CN2CCC(NCCc3ccc4c(c3)CCO4)CC2)nc1 | 34.15
31 | CN1CCC2(CC1)OC(C(=O)NCc1cccnc1)Cn1ccnc12 (centres undefined) | -146
32 | CC(C)CCn1cc(C(=O)NC2CCS(=O)(=O)C2)c2ccccc2c1=O (centres undefined) | -89.43
33 | CN1CCN(C(=O)C2CN(Cc3cc4ccccc4o3)CCN2)CC1 (centres undefined) | -105.5
34 | CCNc1ccnc(N2Cc3cnc(CC(C)C)nc3C2)n1 | 74.44
35 | CCc1ccc2nc(C)cc(C(=O)N[C@@H]3CNC[C@H]3O)c2c1 | -23.23
36 | Cc1cc(C)c2cc(CNCc3ccco3)c3nn(C)c(=O)n3c2c1 | 74.31
37 | CC(C)c1cc(NC(=O)c2ccncc2)[nH]n1 | -141
38 | FC1(F)CCN(Cc2cccnc2)CC12CCN(c1ccccc1)C2.O=C(O)C(F)(F)F.O=C(O)C(F)(F)F.O=C(O)C(F)(F)F (centres undefined) | 84.58
39 | Cc1c[nH]c(CN2CCCCC2CCn2ccnc2C)c(C)c1=O (centres undefined) | -167.9
40 | CN(C)c1ncccc1CNCc1cccc(O)c1 | -22.48
41 | COCCO[C@H]1CCN(Cc2ccoc2)[C@H]1Cc1cccnc1 | -10.51
42 | FC(F)(F)c1n[nH]c2c1CN(CCc1ccccn1)CC2 | -42.86
43 | Cc1ncsc1CN1C[C@@H]2CCCO[C@@H]2[C@H](Nc2ccccn2)C1.O=C(O)C(F)(F)F.O=C(O)C(F)(F)F | -27.39
44 | COc1ccccc1OC1CN(C(=O)Cc2c(C)nc3ccccn23)C1 | -26.12
45 | CC(NCCCN1CCCC1=O)c1cc(Br)ccc1F (centres undefined) | 40.27
46 | COc1ccc(OC)c(CN2CCC(c3cc(O)nc(C)n3)C2)c1 (centres undefined) | -6.514
47 | COc1ccccc1OCCNC1CCCN(Cc2noc(C)n2)C1 (centres undefined) | 19.3
48 | N#Cc1cccc(OCCN2CCC(C(=O)N3CCOCC3)CC2)c1 | -57.78
49 | CC(C)CC(Cc1cccc(Br)c1)C(=O)O (centres undefined) | -132.5
50 | O=C(O)C(F)(F)F.O=C(O)C(F)(F)F.O=S1(=O)c2ccccc2C2(CCN(Cc3cccnc3)C2)N1CC1CC1 (centres undefined) | -8.635
51 | CC(C)N(C)Cc1cnc2n1CCN(C(=O)c1cccs1)C2 | 60.68
52 | Cc1ccc(CN2CC[C@H]3[C@H](CC(Cn4cccn4)N3C)C2)s1.O=C(O)C(F)(F)F.O=C(O)C(F)(F)F.O=C(O)C(F)(F)F (some centres undefined) | 62.61

Row | SMILES | Percent Effect [%]
53 | O[C@@H]1CN(CC2=Cc3cc(Cl)ccc3OC2)CC[C@H]1N1CCCCCC1 | -10.35
54 | O=C(CCc1ccccc1)NCC1CCN(Cc2ccsc2)CC1 | 18.12
55 | Cc1ccc(CN2CCc3ncnc(-c4ccoc4)c3CC2)o1.O=C(O)C(F)(F)F | -147
56 | Cc1nc(C)n(CC2CCCN(Cc3ccc(F)cc3C#N)C2)n1 (centres undefined) | -108
57 | CC(C)CN1C(=O)C2(CCN(Cc3ccsc3)C2)c2ccccc21.O=C(O)C(F)(F)F (centres undefined) | -33.32
58 | COc1ccc(-c2nc(CN3CCc4cnc(C)nc4C3)no2)cc1 | -21.98
59 | Cc1noc(C)c1CCC(=O)N1CCCCC1CNS(C)(=O)=O (centres undefined) | -22.15
60 | Cc1c(Br)cccc1C(=O)NCC1CCNCC1.Cl | -131.1
61 | COc1c(C(N)=O)cn(C)c1-c1nc2cc(NC(C)=O)ccc2n1C | -29.86
62 | O=C(Nc1cccnc1-n1cc(Cl)cn1)C1CCCCC1 | -29.97
63 | Cc1oc(-c2cc(F)cc(F)c2)nc1CN1C[C@@H](C)NC[C@@H]1C | 59.48
64 | CCc1c(C)sc2nc3n(CCN(C)C)nc(SC)n3c(=O)c12 | 13.06
65 | COc1cc(F)ccc1C(C(=O)O)N(C)CCN1CCOCC1 (centres undefined) | 79.89
66 | O=C(c1cccnc1-c1ccoc1)N1C[C@H]2CC[C@@H]1C2 | 6.669
67 | COc1ccc(-c2cc(C(=O)Nc3nc[nH]n3)[nH]n2)cc1 | -113.2
68 | CCS(=O)(=O)N1CCc2c(CN3CCOCC3)cncc2C1.Cl.Cl | -14.39
69 | CCN1Cc2cc(F)ccc2N(C(=O)C2CCC2)CCC1=O | -44.87
70 | Cc1noc(Cl)c1CCC(=O)N1CCc2sccc2C1 | 53
71 | COc1cccc(-c2n[nH]cc2CNC2CCC(O)CC2)c1.Cl (centres undefined) | -76.02
72 | CC(C)c1noc(C2CCN(C(=O)c3cccs3)CC2)n1 | -59
73 | Cc1ccc(N2CC[C@H]3CO[C@H](CN(C)Cc4ccco4)[C@H]3C2)nn1.O=C(O)C(F)(F)F.O=C(O)C(F)(F)F | -41.04
74 | O=c1n(Cc2ccccc2F)nc2ncccn12 | -19.66
75 | Cc1cc(NC(=O)N2CCCC2C(=O)NC2CC2)c2ncccc2c1 (centres undefined) | -118
76 | N[C@H]1CN(C(=O)c2ccc3[nH]c(CO)nc3c2)C[C@@H]1c1ccccc1 | -84.77
77 | CC(=O)N1CCN(c2cc(N3CCOCC3)cnn2)CC1 | -46.73
78 | CC(C)n1cnnc1CCNCc1cn(CCC(N)=O)c2ccccc12 | -17.79

Row | SMILES | Percent Effect [%]
79 | Cc1cc(C)c(-n2cccn2)c(CN2CCOCC(CN(C)C)C2)c1 (centres undefined) | 34.59
80 | Fc1cccc(N2CCCC3(CN(Cc4ccccn4)CCO3)C2)c1.O=C(O)C(F)(F)F.O=C(O)C(F)(F)F.O=C(O)C(F)(F)F (centres undefined) | -90.59
81 | Cc1nnsc1C(=O)NCc1cccnc1N(C)Cc1ccccc1 | -61.52
82 | COc1cccc(N2C(=O)CC3(CCNCC3)C2=O)c1.Cl | -133.6
83 | Clc1cc(NCc2ncc[nH]2)nc2[nH]ccc12 | -55.12
84 | CCOc1ccc2ccccc2c1CNCC1CCNCC1.Cl.Cl | 91.29
85 | c1cncc(NCCNC2CCCNC2)c1 (centres undefined) | -4.225
86 | CC(O)CN1CCN(C(=O)CCOC(C)C)CC1 (centres undefined) | -34.58
87 | CC(NC1CCCC1)c1ccccc1-n1cccn1 (centres undefined) | 80.66
88 | CCC[C@@H]1CN(C(=O)c2ccccc2-c2ncc[nH]2)C[C@H]1N(C)C | -89.87
89 | Cc1ccsc1C(=O)N1CCC2(CC1)C(=O)N(C)CCN2CC1CC1.O=C(O)C(F)(F)F | -41.45
90 | COc1ccc(S(=O)(=O)NCC(c2cccn2C)N(C)C)cc1F (centres undefined) | -0.0752
91 | O=S(=O)(Cc1cccc(F)c1)NCC(O)Cc1ccccc1 (centres undefined) | -87.6
92 | Cc1noc(C)c1CN1C[C@@H]2C[C@@H](C)O[C@@H]2C1.O=C(O)C(F)(F)F | -81.78
93 | O=C(Nc1cnn(COc2ccc(F)cc2Cl)c1)C1CC1 | 66.71
94 | Cc1cc(NC(=O)N2CCCC2CN2CCOCC2)nn1C (centres undefined) | -54.38
95 | COCCn1ccnc1C1CCCN(c2ncnc3c(C)csc23)C1 (centres undefined) | -130.5
96 | CCN(CC)S(=O)(=O)NC1CCCc2nc(-c3ccccc3)ncc21 (centres undefined) | -18.05
97 | Cc1cccc(COC2COC3(CCN(S(C)(=O)=O)CC3)C2)n1.O=C(O)C(F)(F)F (centres undefined) | -59.75
98 | CC(C)(C)c1nccc(N2CCC(OCCN3CCCCC3)C2)n1 (centres undefined) | 62.36
99 | CN(Cc1cccc(C#N)c1)c1ncc(C(N)=O)cc1Cl | -70.4
100 | Cc1cc(N2CCC(N(C)C(=O)c3cccs3)CC2)nc(C)n1 | -45.9
101 | Cc1noc(Cl)c1CCC(=O)N1CCN(c2cnccn2)CC1 | -135.5
102 | Cc1ccc(CN2CCC3(CCCN(C(=O)N(C)C)C3)C2)cc1 (centres undefined) | -64.1
103 | CCOc1ccc2[nH]c(=O)c(CN3CCCCC3C)cc2c1 (centres undefined) | -50.88
104 | Cn1cc(C2CCCN2CCc2nc3ccccc3c(=O)[nH]2)cn1 (centres undefined) | -41.09
